Source: PubChem (National Center for Advancing Translational Sciences (NCATS))
HepG2 viability – qHTS for Inhibitors of TGF-b: Cytotox Counterscreen; HepG2 CAGA-GFP viability, ATP luminescence, 18 h; Potency, µM (doses to about 46.1 µM), without a hit: at the top dose activity change, negative = cytotoxicity, usual class: cytotoxic; 410,000 tested, 0.76% active
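HepG2 CAGA-GFP cells (1000/well, DMEM with 1% FBS) received compound, then TGF-beta at 500 pg/mL final, and were incubated 18 hours at 37 degrees C. Viability was read by CellTiter-Glo luminescence. Media-only wells were set as complete cell-killing and DMSO as no toxicity.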
DT40 TDP1 no CPT – qHTS for Inhibitors of human tyrosyl-DNA phosphodiesterase 1 (TDP1): qHTS in cells in absence of CPT; Potency, µM (titrated, usually from 46.2 µM), for inactives: top-dose activity change, negative = growth inhibition, hits mostly inhibitors; DT40 Tdp1-/- hTDP1 cells, no CPT, ATP luminescence, 48 h; 420,000 tested, 15% active; further: on the % scale 0 is the no-effect control and ±100 the full control effect; nearly all actives have a fitted effect of over 55% in size
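Growth kinetics read by CellTiter-Glo luminescence after ≥48 hr at 37 °C. Cells: DT40 Tdp1-/- stably carrying human TDP1, 400 per well, compound exposure in the absence of CPT (DMSO vehicle).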
TGFb SMAD3 inh – qHTS for Inhibitors of TGF-b; Potency, µM (top dose mostly 46.1 µM), for the others: at the top dose activity, negative = inhibition, hits mostly inhibitors; AID 588855, 2011; HepG2 CAGA-GFP TGF-b/SMAD3 reporter, GFP fluorescence, 18 h; TGF-beta stimulated, 500 pg/mL final; 410,000 tested, 1.2% active; further: on the % scale 0 is the no-effect control and ±100 the full control effect; nearly all actives have a fitted effect of over 65% in size
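Read-out: total well GFP (ex488/em500-530) summed from mean per-cell fluorescence. Cells: HEPG2 CAGA-GFP, 1% FBS DMEM, 18 h at 37 degrees C with 500 pg/mL final TGF-beta. Unstimulated wells served as the full-inhibition control; stimulated DMSO wells = 0%.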
HT1080 IDH1KD tx – qHTS for induction of synthetic lethality in tumor cells producing 2HG: qHTS for the HT-1080-IDH1KD cell line | AID 686971, 2013 | HT-1080 IDH1 knockdown viability, ATP luminescence, 48 h | Potency, µM (series often up to 46.1 µM), for the others: at the top dose activity, negative = toxicity, usual class: cytotoxic | 360,000 tested, 2% active;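 further: 0% = DMSO wells and -100% = cell-free medium wells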
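Using the IDH1-knockdown HT-1080 line run in the same batch and compound series as the NT line, viability after 48 h at 37 °C was determined by CellTiter-Glo luminescence and expressed as % activity.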
DT40 TDP1 CPT – qHTS for Inhibitors of human tyrosyl-DNA phosphodiesterase 1 (TDP1): qHTS in cells in presence of CPT; chicken DT40 Tdp1-/-;hTDP1 cells + 20 nM CPT, ATP luminescence, 48 h; Potency, µM (series often up to 46.2 µM), without a hit: at the top dose activity change, negative = growth inhibition, hits mostly inhibitors; 420,000 tested, 12% active; further: on the % scale 0 is the no-effect control and ±100 the full control effect; nearly all actives have a fitted effect of over 55% in size
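Cell growth measured by CellTiter-Glo luminescence after a minimum 48 h, 37 C compound exposure with 20 nM CPT in Tdp1-knockout DT40 cells stably expressing hTDP1, seeded 400/well; qHTS titration format.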
HT1080-NT tox – qHTS for induction of synthetic lethality in tumor cells producing 2HG: qHTS for the HT-1080-NT fibrosarcoma cell line. AID 686970, 2013. HT-1080-NT fibrosarcoma viability, CellTiter-Glo ATP luminescence, 48 h. Potency, µM (doses to about 46.1 µM), inactives show at the highest dose activity, negative = less viability, hits mostly cytotoxic. 360,000 tested, 1.6% active;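 further: NT is the 2HG producing partner of a matched IDH1 knockdown line; 0% = DMSO-treated cells and -100% = media-only wells without cells; nearly all actives have a fitted effect of over 55% in size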
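Read-out is CellTiter-Glo luminescence after 10 minutes at room temperature, following 48 hours' compound treatment of HT-1080-NT cells (750 cells/well, RPMI, 5% FBS, 37 degrees C).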
* marks the source's active call; other numbers are inactive results; ? = inconclusive; nt = no result given; ! = not confirmed by another sample; [ ] = dose if it differs, or a comment. Hits are enriched below; roughly 17% of the tested compounds scored in any of these assays. The call rests on the fitted dose curve; in most records, active means well fitted curve in the direction sought with a large enough effect; inconclusive means small, poorly fitted or top-dose-only effect, or another doubt; inactive means no such curve, though single readings can be large; an effect the other way counts as inactive or inconclusive. Potency means the concentration at half of the fitted maximal effect.

SMILES | HepG2 viability | DT40 TDP1 no CPT | TGFb SMAD3 inh | HT1080 IDH1KD tx | DT40 TDP1 CPT | HT1080-NT tox
CCc1nc(SCC(=O)NC2CCCC2)c2c(=O)n(C)c(=O)n(C)c2n1 | 5% | -9% | 0% | 0% | 3% | 5%
Cc1ccc(C(=O)N2CCCCC2C(=O)O)o1 (stereo not drawn) | -1% | 1% | 4% | 7% | 1% | 10%
Cc1ccc(Cl)cc1N1CCN(CCNC(=O)Nc2ccc(Cl)cc2)CC1 | -43% | ? | -26% | nt | 12µM* | nt
CC(C)OC(=O)c1cc2c(ccn2C)n1CC(=O)N(Cc1ccccc1)c1ccc(F)cc1 | -21% | 21µM* | ? | 21µM* | 16µM* | ?
CN1CCN(Cc2nc3ccccc3c(=O)n2Cc2nc(-c3ccc4ccccc4c3)cs2)CC1 | 16µM*! | 2.3µM* | ? | 3.7µM* | 4.6µM* | 5.8µM*
Cc1cccc(OCC(=O)N2CCN(C(=O)COc3ccc(Cl)cc3)CC2)c1 | -1% | ? | 5% | -4% | ? | -23%
COc1ccc2nc(NC(=O)C3CCCN(S(=O)(=O)c4cccs4)C3)sc2c1 (stereo not drawn) | -49% | 18µM* | 22% | -18% | ? | -13%
O=C(Cn1cnc2c(oc3ccccc32)c1=O)NCC1CCCO1 (stereo not drawn) | -14% | -2% | 0% | 1% | 4% | -4%
CCOc1ccc(NC(=O)Cn2c(=O)cc(C)c3c(C)nn(C)c32)cc1 | 4% | 8.2µM* | 1% | nt | 21µM* | nt
Cn1c(=O)n(C)c2cc(NS(=O)(=O)c3ccc4c(c3)CCCC4)ccc21 | -24% | ? | 22% | ? | 18µM* | ?
CCOc1ccc(NC(=O)CN(c2cc(C)cc(C)c2)S(=O)(=O)c2c(C)noc2C)cc1 | 9% | ? | 1% | 2% | ? | 0%
COc1cc(NC(=O)CSc2nc3[nH]ncc3c(=O)n2-c2ccccc2)cc(OC)c1OC | -20% | 26µM* | -4% | -9% | ? | 0%
CS(=O)(=O)N1CCC2(CC1)CN(c1cccc(-c3ccccc3)c1)C2 | nt | 18µM* | nt | nt | ? | nt
CCc1nc2c(OCC3CCCCC3)cccn2c1N(C=O)Cc1ccc(OC)cc1 | -14% | 21µM* | ? | ? | 21µM* | ?
COc1ncc2ncc(=O)n(Cc3ccc(F)cc3)c2n1 | nt | -24% | nt | nt | -3% | nt
O=C(Nc1ccc(F)c(Cl)c1)Nc1c[nH]c(=O)[nH]c1=O | 2% | -22% | 0% | nt | 1% | nt
CCOc1ccccc1CNC(=O)CCn1cccn1 | 4% | -9% | 2% | nt | -18% | nt
O=C(NC(=S)Nc1ccccc1N1CCOCC1)c1ccc(-c2ccccc2F)o1 | -34% | 23µM* | -10% | 14% | 13µM* | 7%
Clc1ccc(-c2nnc(CCc3ccccc3)o2)c(Cl)c1 | -22% | -10% | -9% | -3% | -2% | -3%
COc1ccc(-n2c3c(cc(-c4nc(-c5ccc(Cl)cc5)cs4)c2=O)C(=O)CC(C)(C)C3)cc1Cl | -15% | -6% | -1% | nt | -12% | nt
COc1ccc(CC(=O)N/N=C(/C)CC(=O)N(C)c2ccccc2)cc1 | 10% | -22% | 1% | 0% | 11% | 2%
Cc1ccc(CSC2=Nc3ccccc3C3=NC(CCC(=O)NCc4cccs4)C(=O)N23)cc1 (stereo not drawn) | -11% | ? | 0% | nt | -29% | nt
COc1ccc2nc(N3CCN(C(=O)C4COc5ccccc5O4)CC3)sc2c1 (stereo not drawn) | -22% | ? | 19% | -11% | ? | -3%
COc1ccc(OCCn2c(CCNC(=O)C3CCCCC3)nc3ccccc32)cc1 | -21% | 13µM* | -2% | nt | ? | nt
Cc1c(C(=O)N2CCCCC2c2cccnc2)sc2ncnc(NCc3cccs3)c12 (stereo not drawn) | nt | ? | nt | nt | -3% | nt
SMILES | HepG2 viability | DT40 TDP1 no CPT | TGFb SMAD3 inh | HT1080 IDH1KD tx | DT40 TDP1 CPT | HT1080-NT tox
Cc1cc2oc(C(=O)Nc3sc4c(c3C(=O)NCC3CCCO3)CCC4)cc(=O)c2cc1C (stereo not drawn) | 6% | -20% | 32% | nt | 9% | nt
CCOc1ccc(-n2c(=O)c3c(C)c(C)sc3n(CC(=O)C(C)(C)C)c2=O)cc1 | -2% | 23µM* | -3% | nt | ? | nt
Cc1ccc(N(Cc2ccccc2)C(=O)c2ccc(S(=O)(=O)N3CCOCC3)cc2)cc1 | 12% | 18µM* | -25% | 2% | ? | 3%
Cn1c(=O)c2c(nc(N3CCc4ccccc4C3)n2Cc2ccccc2F)n(C)c1=O | -25% | 16µM* | ? | -1% | 13µM* | 0%
CCOc1ccc(NC(=O)CSc2nc(-c3ccc(OC)cc3)nc3c2Cc2c(CO)cnc(C)c2O3)cc1 | -8% | -3% | -2% | nt | -12% | nt
CN(Cc1ccccc1)S(=O)(=O)c1ccc(NC(=O)c2cc(=O)c3ccccc3o2)cc1 | -10% | 16µM* | -5% | nt | 13µM* | nt
COc1ccc(-c2c[n+](CC(=O)N3c4ccccc4Sc4ccccc43)c3n2CCC3)cc1 | -3% | 2.1µM* | 18% | ? | 2.3µM* | ?
CCc1nc2ccccc2c2nc3ccccc3n12 | -29% | -16% | -10% | ? | ? | -27%
CC(=O)Nc1cccc(-c2ccnc3c2CC(C(=O)NC(C)C)O3)c1 (stereo not drawn) | 2% | ? | 5% | 18% | -22% | -3%
O=C(NCC(O)c1nc2ccccc2[nH]1)c1cc2ccccc2[nH]1 (stereo not drawn) | 3% | -18% | -8% | 5% | -20% | 4%
Cc1cc(Cl)ccc1C(O)c1ncc(-c2ccc(C(F)(F)F)cc2)[nH]1 (stereo not drawn) | -93% | ? | ? | ? | ? | ?
O=C(c1ccccc1)c1ccc(-n2ccnc2)c([N+](=O)[O-])c1 | -35% | 21µM* | 0% | 2% | -26% | 7%
CC1CCN(C(=O)c2ccc(NC3=C(Cl)C(=O)N(Cc4ccccc4)C3=O)cc2)CC1 | -43% | 12µM* | ? | -28% | 18µM* | -12%
COc1ccc(-c2onc(C)c2C)cc1S(=O)(=O)NCc1ccc(C)o1 | -8% | 3.3µM* | -4% | nt | 2.9µM* | nt
CN(C)c1ccc(-n2cccc2/C=C/[N+](=O)[O-])cc1 | -3% | 4.1µM* | 11% | 6.5µM* | 16µM* | 6.5µM*
Cc1nc(N)c(CC(Br)CBr)c(Cl)n1 (stereo not drawn) | 2% | 7.3µM* | 10% | 0% | 8.2µM* | -1%
COc1ccc(S(=O)(=O)N2CCCC2CNC(=O)C(=O)Nc2ccc(C)cc2)cc1 (stereo not drawn) | -8% | ? | 1% | 2% | ? | -5%
CCC1CN(C(=O)N2CCC(C(=O)N3CCN(c4ccc(F)cc4)CC3)CC2)c2ccccc2O1 (stereo not drawn) | -4% | 21µM* | -24% | nt | 13µM* | nt
